# Publication PMC7862700, “An all-to-all approach to the identification of sequence-specific readers for epigenetic DNA modifications on cytosine”
# Key:
# Assay in all cases: DAPPL (digital affinity profiling via proximity ligation, sequencing); 10 mM Tris-HCl pH 7.5, 50 mM NaCl, 1 mM DTT, 4% glycerol, room temperature, 30 min; GST-TFs on glutathione beads, 16-mer random dsDNA library, 0.1% formaldehyde crosslink after washing; high values mean tight binding
# [1] = biological target: T1, FEV (Homo sapiens, UniProt Q99581 1-238); conditions: protein: recombinant; tags: N-terminal GST; dsDNA, one strand shown
# T1 sequence: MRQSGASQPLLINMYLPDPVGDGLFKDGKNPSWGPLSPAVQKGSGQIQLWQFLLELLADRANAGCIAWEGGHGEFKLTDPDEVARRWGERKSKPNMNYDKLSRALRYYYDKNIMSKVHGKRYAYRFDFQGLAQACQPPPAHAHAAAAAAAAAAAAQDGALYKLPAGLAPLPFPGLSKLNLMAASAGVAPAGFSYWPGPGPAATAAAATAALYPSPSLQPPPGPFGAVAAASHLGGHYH
# In short: (§1)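 Binding signal is defined as a hexamer's read frequency for one factor over its frequency for the tag-only sample. To obtain reads, GST-fused human transcription factors were expressed in yeast, captured on glutathione beads, barcoded with DNA and pooled with that sample. Pools met 200 nmole of a 16-mer random double-stranded DNA library in Tris/NaCl/DTT/glycerol buffer for 30 min at room temperature before washing, 0.1% formaldehyde crosslinking, proximity ligation (BsaI/T4 ligase, 1 h, 37 °C), PCR and Illumina NextSeq500 sequencing.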
# [2] = biological target: ETV5 (Homo sapiens, UniProt P41161 1-510); conditions: protein: recombinant; tags: N-terminal GST; dsDNA, one strand shown
# In short: as §1
# [3] = biological target: HSF1 (Homo sapiens, UniProt Q00613 1-529); conditions: protein: recombinant; tags: N-terminal GST; chain copies: 3; dsDNA, one strand shown
# In short: as §1
# [4] = biological target: T2, SPIC (Homo sapiens, UniProt Q8N5J4 1-248); conditions: protein: recombinant; tags: N-terminal GST; dsDNA, one strand shown
# T2 sequence: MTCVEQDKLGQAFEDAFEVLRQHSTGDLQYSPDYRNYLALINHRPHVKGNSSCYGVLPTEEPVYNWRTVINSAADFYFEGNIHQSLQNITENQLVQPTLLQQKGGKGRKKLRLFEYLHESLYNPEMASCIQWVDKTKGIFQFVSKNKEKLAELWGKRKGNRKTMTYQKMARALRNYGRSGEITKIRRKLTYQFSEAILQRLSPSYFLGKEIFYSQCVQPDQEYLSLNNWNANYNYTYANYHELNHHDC
# In short: as §1
# [5] = biological target: ELF4 (Homo sapiens, UniProt Q99607 1-663); conditions: protein: recombinant; tags: N-terminal GST; dsDNA, one strand shown
# In short: as §1
# [6] = biological target: T3, ELK4 (Homo sapiens, UniProt P28324-2 1-405); conditions: protein: recombinant; tags: N-terminal GST; dsDNA, one strand shown
# T3 sequence: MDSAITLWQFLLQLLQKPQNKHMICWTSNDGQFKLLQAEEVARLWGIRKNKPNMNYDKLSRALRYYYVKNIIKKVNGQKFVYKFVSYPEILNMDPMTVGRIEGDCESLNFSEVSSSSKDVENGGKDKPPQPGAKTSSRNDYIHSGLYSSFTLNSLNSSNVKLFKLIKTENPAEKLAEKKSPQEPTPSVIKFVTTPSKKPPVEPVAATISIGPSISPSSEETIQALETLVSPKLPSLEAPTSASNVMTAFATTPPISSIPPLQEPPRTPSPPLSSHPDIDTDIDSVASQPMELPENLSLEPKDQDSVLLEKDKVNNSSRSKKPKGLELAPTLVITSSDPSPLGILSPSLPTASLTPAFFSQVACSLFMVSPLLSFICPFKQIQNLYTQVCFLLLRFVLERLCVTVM
# In short: as §1
# [7] = biological target: T4, ETV2 (Homo sapiens, UniProt O00321 1-342); conditions: protein: recombinant; tags: N-terminal GST; dsDNA, one strand shown
# T4 sequence: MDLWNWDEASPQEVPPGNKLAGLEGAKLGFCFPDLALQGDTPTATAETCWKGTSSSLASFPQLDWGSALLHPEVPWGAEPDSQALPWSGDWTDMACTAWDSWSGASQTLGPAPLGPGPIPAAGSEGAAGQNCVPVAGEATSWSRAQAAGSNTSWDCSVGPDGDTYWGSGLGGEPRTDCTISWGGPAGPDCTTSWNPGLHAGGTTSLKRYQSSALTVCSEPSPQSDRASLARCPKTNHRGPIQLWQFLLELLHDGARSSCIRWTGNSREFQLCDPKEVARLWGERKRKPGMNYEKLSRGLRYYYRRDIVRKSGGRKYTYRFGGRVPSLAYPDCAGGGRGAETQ
# In short: as §1
# [8] = biological target: T5, ELF3 (Homo sapiens, UniProt P78545 1-371); conditions: protein: recombinant; tags: N-terminal GST; dsDNA, one strand shown
# T5 sequence: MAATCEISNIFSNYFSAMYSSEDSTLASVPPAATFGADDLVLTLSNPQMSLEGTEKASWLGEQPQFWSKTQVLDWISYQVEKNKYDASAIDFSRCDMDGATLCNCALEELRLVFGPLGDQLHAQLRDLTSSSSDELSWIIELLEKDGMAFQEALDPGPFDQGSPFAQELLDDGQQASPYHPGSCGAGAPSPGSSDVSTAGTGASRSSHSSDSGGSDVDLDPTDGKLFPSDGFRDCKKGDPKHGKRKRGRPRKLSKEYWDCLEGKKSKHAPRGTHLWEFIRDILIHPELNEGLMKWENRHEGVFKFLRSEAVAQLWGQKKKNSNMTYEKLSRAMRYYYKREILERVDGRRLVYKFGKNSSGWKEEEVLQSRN
# In short: as §1
# [9] = biological target: CRX (Homo sapiens, UniProt O43186 1-299); conditions: protein: recombinant; tags: N-terminal GST; dsDNA, one strand shown
# In short: as §1
# [10] = biological target: ETV1 (Homo sapiens, UniProt P50549 1-477); conditions: protein: recombinant; tags: N-terminal GST; dsDNA, one strand shown
# In short: as §1
# [11] = biological target: T6, ERF (Homo sapiens, UniProt P50548 1-548); conditions: protein: recombinant; tags: N-terminal GST; dsDNA, one strand shown
# T6 sequence: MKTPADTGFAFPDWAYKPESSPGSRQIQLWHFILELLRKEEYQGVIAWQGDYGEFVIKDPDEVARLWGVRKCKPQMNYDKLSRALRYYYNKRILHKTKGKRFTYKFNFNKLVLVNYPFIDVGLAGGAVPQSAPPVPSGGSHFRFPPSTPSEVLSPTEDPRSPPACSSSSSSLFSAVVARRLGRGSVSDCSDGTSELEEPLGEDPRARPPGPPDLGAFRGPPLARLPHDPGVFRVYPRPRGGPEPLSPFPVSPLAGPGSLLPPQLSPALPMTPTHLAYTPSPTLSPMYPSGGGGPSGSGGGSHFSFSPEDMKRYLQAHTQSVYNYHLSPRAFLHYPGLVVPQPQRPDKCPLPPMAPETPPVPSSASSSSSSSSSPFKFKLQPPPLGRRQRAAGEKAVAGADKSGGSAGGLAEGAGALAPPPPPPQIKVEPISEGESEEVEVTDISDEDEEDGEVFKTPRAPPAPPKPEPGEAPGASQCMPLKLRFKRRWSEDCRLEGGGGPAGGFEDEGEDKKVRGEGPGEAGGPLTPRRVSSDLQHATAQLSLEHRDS
# In short: as §1
# [12] = biological target: T7, ETV3L (Homo sapiens, UniProt Q6ZN32 1-361); conditions: protein: recombinant; tags: N-terminal GST; dsDNA, one strand shown
# T7 sequence: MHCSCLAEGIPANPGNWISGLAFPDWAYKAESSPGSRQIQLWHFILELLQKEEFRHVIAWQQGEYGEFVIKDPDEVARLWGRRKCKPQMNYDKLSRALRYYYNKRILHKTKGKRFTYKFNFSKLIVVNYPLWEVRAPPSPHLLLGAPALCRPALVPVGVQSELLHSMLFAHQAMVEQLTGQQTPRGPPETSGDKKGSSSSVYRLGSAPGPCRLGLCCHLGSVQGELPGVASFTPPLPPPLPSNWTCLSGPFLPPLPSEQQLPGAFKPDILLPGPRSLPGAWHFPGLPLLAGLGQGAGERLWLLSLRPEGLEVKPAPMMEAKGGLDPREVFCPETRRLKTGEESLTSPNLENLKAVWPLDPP
# In short: as §1
# [13] = biological target: T8, ETS2 (Homo sapiens, UniProt P15036 1-469); conditions: protein: recombinant; tags: N-terminal GST; dsDNA, one strand shown
# T8 sequence: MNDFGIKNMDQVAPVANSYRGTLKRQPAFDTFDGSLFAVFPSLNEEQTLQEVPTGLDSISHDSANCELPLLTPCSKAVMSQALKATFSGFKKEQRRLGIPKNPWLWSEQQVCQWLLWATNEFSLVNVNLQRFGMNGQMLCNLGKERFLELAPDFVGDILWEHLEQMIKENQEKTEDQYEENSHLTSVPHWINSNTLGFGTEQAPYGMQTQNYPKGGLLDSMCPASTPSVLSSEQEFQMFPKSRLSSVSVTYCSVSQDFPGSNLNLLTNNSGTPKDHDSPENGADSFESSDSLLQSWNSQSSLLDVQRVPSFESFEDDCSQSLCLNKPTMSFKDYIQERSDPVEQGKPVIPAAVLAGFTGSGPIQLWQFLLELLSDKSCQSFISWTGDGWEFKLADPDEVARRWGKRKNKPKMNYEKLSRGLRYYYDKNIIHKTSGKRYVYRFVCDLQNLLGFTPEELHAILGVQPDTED
# In short: as §1
# [14] = biological target: T9, SPDEF (Homo sapiens, UniProt O95238 1-335); conditions: protein: recombinant; tags: N-terminal GST; dsDNA, one strand shown
# T9 sequence: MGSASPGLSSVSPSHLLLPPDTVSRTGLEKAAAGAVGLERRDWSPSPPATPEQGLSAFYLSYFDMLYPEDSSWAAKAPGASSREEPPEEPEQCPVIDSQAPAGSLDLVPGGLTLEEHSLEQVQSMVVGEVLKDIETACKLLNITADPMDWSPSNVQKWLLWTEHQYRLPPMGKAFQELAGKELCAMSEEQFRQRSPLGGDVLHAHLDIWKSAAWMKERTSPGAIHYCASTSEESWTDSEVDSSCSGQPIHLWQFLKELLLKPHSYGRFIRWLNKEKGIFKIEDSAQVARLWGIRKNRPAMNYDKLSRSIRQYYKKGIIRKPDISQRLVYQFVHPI
# In short: as §1
# [15] = biological target: T10, ETV7 (Homo sapiens, UniProt Q9Y603 1-341); conditions: protein: recombinant; tags: N-terminal GST; dsDNA, one strand shown
# T10 sequence: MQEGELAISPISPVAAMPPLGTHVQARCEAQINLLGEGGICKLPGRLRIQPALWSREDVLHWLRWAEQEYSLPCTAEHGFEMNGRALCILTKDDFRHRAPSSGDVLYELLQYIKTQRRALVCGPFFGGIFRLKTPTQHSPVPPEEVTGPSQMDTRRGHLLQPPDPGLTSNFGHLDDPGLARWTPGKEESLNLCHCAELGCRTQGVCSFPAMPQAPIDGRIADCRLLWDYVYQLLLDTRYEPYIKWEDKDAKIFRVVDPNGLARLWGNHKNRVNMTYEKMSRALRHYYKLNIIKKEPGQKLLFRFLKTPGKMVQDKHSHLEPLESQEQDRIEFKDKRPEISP
# In short: as §1
# [16] = biological target: T11, ELF5 (Homo sapiens, UniProt Q9UKW6-2 1-255); conditions: protein: recombinant; tags: N-terminal GST; dsDNA, one strand shown
# T11 sequence: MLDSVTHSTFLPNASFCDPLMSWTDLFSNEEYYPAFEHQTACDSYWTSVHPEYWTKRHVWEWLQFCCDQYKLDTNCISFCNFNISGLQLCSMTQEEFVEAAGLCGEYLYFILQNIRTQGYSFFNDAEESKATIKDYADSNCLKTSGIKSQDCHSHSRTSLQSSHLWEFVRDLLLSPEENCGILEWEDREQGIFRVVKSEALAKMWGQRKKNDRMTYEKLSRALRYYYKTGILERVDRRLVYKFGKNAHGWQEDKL
# In short: as §1
# [17] = biological target: T12, ETV3 (Homo sapiens, UniProt P41162-2 1-143); conditions: protein: recombinant; tags: N-terminal GST; dsDNA, one strand shown
# T12 sequence: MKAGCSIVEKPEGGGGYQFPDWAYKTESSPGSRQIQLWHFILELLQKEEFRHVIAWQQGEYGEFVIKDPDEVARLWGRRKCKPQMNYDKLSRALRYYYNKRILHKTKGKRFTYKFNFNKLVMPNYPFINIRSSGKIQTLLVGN
# In short: as §1
# [18] = biological target: ETV6 (Homo sapiens, UniProt P41212 1-452); conditions: protein: recombinant; tags: N-terminal GST; dsDNA, one strand shown
# In short: as §1
# Chain of ETV1 (P50549 whole entry): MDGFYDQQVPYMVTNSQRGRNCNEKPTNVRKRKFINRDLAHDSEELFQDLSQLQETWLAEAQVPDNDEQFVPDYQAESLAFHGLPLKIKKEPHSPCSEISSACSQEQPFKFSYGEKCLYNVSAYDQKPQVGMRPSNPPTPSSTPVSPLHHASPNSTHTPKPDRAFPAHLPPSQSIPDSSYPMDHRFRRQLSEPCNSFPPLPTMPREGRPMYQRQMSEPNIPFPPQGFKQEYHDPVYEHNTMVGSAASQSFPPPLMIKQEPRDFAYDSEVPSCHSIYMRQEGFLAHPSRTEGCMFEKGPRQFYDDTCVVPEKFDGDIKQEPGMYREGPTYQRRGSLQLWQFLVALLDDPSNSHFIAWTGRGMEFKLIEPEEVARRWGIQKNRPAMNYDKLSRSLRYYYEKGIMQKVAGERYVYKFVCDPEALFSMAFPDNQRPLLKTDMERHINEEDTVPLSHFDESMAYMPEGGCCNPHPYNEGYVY
# Chain of ETV6 (P41212 whole entry): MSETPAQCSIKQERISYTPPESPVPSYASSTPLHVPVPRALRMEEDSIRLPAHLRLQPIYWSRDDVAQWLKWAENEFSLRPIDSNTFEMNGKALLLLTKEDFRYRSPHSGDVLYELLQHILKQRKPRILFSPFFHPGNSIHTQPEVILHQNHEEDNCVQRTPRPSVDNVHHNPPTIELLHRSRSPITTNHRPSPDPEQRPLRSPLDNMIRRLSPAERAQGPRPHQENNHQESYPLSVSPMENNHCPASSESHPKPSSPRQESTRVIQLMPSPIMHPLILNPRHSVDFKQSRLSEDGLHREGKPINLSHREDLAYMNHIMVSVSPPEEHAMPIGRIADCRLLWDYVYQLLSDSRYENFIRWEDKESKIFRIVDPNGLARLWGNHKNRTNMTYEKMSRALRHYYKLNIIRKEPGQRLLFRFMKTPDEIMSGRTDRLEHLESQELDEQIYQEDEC
# Chain of ELF4 (Q99607 whole entry): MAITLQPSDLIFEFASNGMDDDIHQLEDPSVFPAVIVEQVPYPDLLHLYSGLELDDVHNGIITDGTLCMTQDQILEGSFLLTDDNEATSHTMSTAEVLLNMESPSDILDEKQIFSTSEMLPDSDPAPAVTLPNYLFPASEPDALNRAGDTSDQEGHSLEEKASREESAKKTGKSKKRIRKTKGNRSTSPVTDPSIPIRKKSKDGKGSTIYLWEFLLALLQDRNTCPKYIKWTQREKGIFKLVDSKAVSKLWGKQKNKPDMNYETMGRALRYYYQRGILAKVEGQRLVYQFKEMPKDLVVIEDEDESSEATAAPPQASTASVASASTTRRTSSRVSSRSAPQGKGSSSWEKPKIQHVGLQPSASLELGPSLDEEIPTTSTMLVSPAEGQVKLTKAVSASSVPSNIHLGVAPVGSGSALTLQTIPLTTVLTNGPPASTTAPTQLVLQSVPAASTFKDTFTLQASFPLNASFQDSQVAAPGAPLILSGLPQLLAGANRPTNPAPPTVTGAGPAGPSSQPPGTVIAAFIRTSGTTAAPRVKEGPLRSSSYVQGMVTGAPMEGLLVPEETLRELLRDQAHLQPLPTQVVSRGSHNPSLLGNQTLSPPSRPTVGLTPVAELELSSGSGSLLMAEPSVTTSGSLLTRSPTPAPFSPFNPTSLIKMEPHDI
# Chain of CRX (O43186 whole entry): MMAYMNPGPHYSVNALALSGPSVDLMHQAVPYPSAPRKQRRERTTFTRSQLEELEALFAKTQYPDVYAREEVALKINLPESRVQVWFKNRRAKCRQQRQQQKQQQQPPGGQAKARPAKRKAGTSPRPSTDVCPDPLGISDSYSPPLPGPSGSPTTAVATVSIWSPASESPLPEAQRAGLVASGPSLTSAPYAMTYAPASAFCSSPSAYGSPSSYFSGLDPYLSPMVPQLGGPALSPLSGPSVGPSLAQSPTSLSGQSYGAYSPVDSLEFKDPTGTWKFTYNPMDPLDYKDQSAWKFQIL
# Chain of HSF1 (Q00613 whole entry): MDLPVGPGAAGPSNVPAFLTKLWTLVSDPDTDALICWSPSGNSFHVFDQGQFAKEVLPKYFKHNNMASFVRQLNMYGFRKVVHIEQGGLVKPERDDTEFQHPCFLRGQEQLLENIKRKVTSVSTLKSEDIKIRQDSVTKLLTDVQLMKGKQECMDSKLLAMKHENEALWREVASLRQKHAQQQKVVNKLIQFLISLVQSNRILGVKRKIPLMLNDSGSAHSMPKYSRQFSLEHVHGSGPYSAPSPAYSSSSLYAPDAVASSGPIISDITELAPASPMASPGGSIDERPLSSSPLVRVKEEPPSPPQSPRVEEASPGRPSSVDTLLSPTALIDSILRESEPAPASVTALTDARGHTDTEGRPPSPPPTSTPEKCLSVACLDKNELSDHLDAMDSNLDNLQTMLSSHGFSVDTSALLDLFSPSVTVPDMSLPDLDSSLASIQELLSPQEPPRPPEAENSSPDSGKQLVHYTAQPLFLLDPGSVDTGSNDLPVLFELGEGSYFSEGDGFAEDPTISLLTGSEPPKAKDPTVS
# Chain of ETV5 (P41161 whole entry): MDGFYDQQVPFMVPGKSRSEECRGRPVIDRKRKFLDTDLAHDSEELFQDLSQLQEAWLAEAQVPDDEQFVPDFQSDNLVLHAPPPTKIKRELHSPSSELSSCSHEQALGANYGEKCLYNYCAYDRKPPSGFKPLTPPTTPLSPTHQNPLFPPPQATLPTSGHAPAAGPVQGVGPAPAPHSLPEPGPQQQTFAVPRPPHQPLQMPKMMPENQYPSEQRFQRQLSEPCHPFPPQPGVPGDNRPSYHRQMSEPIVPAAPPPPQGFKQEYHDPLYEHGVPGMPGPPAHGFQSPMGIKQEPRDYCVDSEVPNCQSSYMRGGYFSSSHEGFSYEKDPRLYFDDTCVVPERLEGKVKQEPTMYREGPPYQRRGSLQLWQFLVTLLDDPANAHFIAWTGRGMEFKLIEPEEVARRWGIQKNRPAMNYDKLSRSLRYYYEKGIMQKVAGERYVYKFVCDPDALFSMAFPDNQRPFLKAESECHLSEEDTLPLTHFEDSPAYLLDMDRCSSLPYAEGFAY
sequence,measurement,setting,value
GTATTT,binding signal,[1],"1.6 fold enrichment (6-mer frequency, TF over GST control)"
same,binding signal,[2],"1.59 fold enrichment (6-mer frequency, TF over GST control)"
same,binding signal,[3],"1.5 fold enrichment (6-mer frequency, TF over GST control)"
same,binding signal,[4],"1.66 fold enrichment (6-mer frequency, TF over GST control)"
same,binding signal,[5],"1.59 fold enrichment (6-mer frequency, TF over GST control)"
same,binding signal,[6],"1.52 fold enrichment (6-mer frequency, TF over GST control)"
same,binding signal,[7],"1.69 fold enrichment (6-mer frequency, TF over GST control)"
same,binding signal,[8],"1.39 fold enrichment (6-mer frequency, TF over GST control)"
same,binding signal,[9],"1.73 fold enrichment (6-mer frequency, TF over GST control)"
same,binding signal,[10],"1.64 fold enrichment (6-mer frequency, TF over GST control)"
same,binding signal,[11],"1.47 fold enrichment (6-mer frequency, TF over GST control)"
same,binding signal,[12],"1.62 fold enrichment (6-mer frequency, TF over GST control)"
same,binding signal,[13],"1.7 fold enrichment (6-mer frequency, TF over GST control)"
same,binding signal,[14],"1.64 fold enrichment (6-mer frequency, TF over GST control)"
same,binding signal,[15],"1.73 fold enrichment (6-mer frequency, TF over GST control)"
same,binding signal,[16],"1.62 fold enrichment (6-mer frequency, TF over GST control)"
same,binding signal,[17],"1.53 fold enrichment (6-mer frequency, TF over GST control)"
same,binding signal,[18],"1.79 fold enrichment (6-mer frequency, TF over GST control)"
